Data from PubChem BioAssay (NCI).
About 79,000 compounds went through this panel and 15% of them were active in at least one assay; those are over-represented in the sample as a whole. Unmarked numbers belong to inactive results. Activity calls are given as the source filed them. No stated cut-off is given here; in the data, active means growth inhibition above about 70%; inactive means the rest.

How the values were obtained:
[1] = NCI Yeast Anticancer Drug Screen. Data for the rad50 strain (AID 155);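 further: 0% = growth of vehicle-only cultures of the same strain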; conditions: S. cerevisiae rad50 strain growth inhibition, active compounds read high
How it was run: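 Vehicle-treated cultures provide the reference for the growth inhibition reported for compound-exposed, repair-deficient yeast.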

[2] = NCI Yeast Anticancer Drug Screen. Data for the mec2-1 strain (AID 157); conditions: S. cerevisiae mec2-1 strain, active compounds read high
How it was run: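 Compounds were applied to mec2-1 yeast cells. Their growth was then compared with that of vehicle-treated cultures to give growth inhibition.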

[3] = NCI Yeast Anticancer Drug Screen. Data for the sgs1 mgt1 strain (AID 161);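 further: 0% = growth of cultures given vehicle only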; conditions: S. cerevisiae sgs1 mgt1 strain, active compounds read high
How it was run: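 Growth of a repair-deficient yeast mutant was monitored after compound treatment and expressed as inhibition relative to vehicle-treated cultures.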

[4] = NCI Yeast Anticancer Drug Screen. Data for the cln2 rad14 strain (AID 165);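 further: 0% = growth equal to vehicle treated cultures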; conditions: S. cerevisiae cln2 rad14 strain, active compounds read high
How it was run: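 Strain: cln2 rad14 yeast, altered in cell cycle control and DNA damage repair. Read-out: growth inhibition vs vehicle.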

[5] = NCI Yeast Anticancer Drug Screen. Data for the bub3 strain (AID 167); conditions: S. cerevisiae bub3 mutant strain, active compounds read high
How it was run: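 Mutant yeast screening strain plus compound; vehicle-treated cultures serve as the 0% inhibition reference.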

[6] = NCI Yeast Anticancer Drug Screen. Data for the mlh1 rad18 strain (AID 175); conditions: S. cerevisiae mlh1 rad18 strain growth inhibition, active compounds read high
How it was run: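 A repair-deficient yeast strain is exposed to test compound, and growth is scored relative to vehicle-treated controls.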

[7] = at 5.0 µM (retest, dose inferred, filed as 0.5)
[8] = at 50.0 µM (retest, dose inferred, filed as 5.0)

| SMILES | growth inhibition [1, 7] | growth inhibition [1, 8] | growth inhibition ([1]; at 50.0 µM) | growth inhibition [2, 7] | growth inhibition [2, 8] | growth inhibition ([2]; at 50.0 µM) | growth inhibition [3, 7] | growth inhibition [3, 8] | growth inhibition ([3]; at 50.0 µM) | growth inhibition [4, 7] | growth inhibition [4, 8] | growth inhibition ([4]; at 50.0 µM) | growth inhibition [5, 7] | growth inhibition [5, 8] | growth inhibition ([5]; at 50.0 µM) | growth inhibition [6, 7] | growth inhibition [6, 8] | growth inhibition ([6]; at 50.0 µM) |
| --- | --- | --- | --- | --- | --- | --- | --- | --- | --- | --- | --- | --- | --- | --- | --- | --- | --- | --- |
| O=C(Cl)C(c1ccccc1)(c1ccccc1)c1ccccc1 | -3% | 98% (active) | 98.2% (active) | 14% | 97% (active) | 95.1% (active) | -10% | 98% (active) | 97.8% (active) | 18% | 98% (active) | 92% (active) | 10% | 98% (active) | 94.7% (active) | -8% | 99% (active) | 96.3% (active) |
| Cc1noc(NS(=O)(=O)c2ccc(N=Nc3cc(N=Nc4ccc(S(=O)(=O)Nc5onc(C)c5C)cc4)c4c(NC(=O)C(Cl)Cl)cccc4c3O)cc2)c1C (tested in a mixture with another compound) | 96% (active) | 61% | 73% (active) | 97% (active) | 57% | 74.5% (active) | 95% (active) | 63% | 75% (active) | 96% (active) | 65% | 63.4% | 95% (active) | 56% | 49.1% | 88% (active) | 43% | 59.2% |
| OC(CCN1CCOCC1)(c1cccc(Cl)c1)C1CCCCC1 (configuration not stated) | 3% | 45% | 72.1% (active) | 1% | 19% | -0.6% | 0% | 73% (active) | 45.7% | 2% | 40% | -26.9% | 2% | 68% | 75.4% (active) | 2% | 58% | 40.8% |
| CC(=O)N1c2ccccc2Sc2c1ccc1ccccc21 | 10% | 94% (active) | 96% (active) | 5% | 95% (active) | 96.8% (active) | 11% | 94% (active) | 96.5% (active) | 1% | 94% (active) | 95% (active) | 6% | 93% (active) | 94.3% (active) | 2% | 92% (active) | 96.7% (active) |
| CCc1cccc(C(C)(C)C)c1NC(=S)N/C=C(\C#N)C(=O)c1ccc2ccccc2c1 | -5% | 34% | 67.4% | -26% | 25% | 35.5% | -8% | 22% | 70.7% (active) | -18% | 8% | 29.3% | -17% | 18% | 63.9% | -6% | 38% | 65.2% |
| Cc1ccc(SSCCCS(=O)O)cc1 | -1% | -93% | 61.1% | -3% | 60% | 50.7% | 6% | 78% (active) | 83.8% (active) | -12% | 41% | 60.1% | 4% | 82% (active) | 66.3% | 3% | 66% | 75.2% (active) |
| O=C(CSc1nnc(-c2ccc(N=Cc3ccc(Cl)cc3)cc2)o1)Nc1ccc(Cl)cc1Cl | 14% | 99% (active) | 95.8% (active) | -1% | 99% (active) | 99.2% (active) | 17% | 100% (active) | 95.9% (active) | 27% | 99% (active) | 91.2% (active) | 12% | 100% (active) | 98.5% (active) | 30% | 99% (active) | 97.9% (active) |
| CCCCCCCCCCCC(=O)c1c(O)c2ccccc2oc1=O | 6% | -4% | 54.1% | 45% | 28% | 44.4% | 21% | -8% | 71.2% (active) | -14% | -7% | 22.3% | 0% | -21% | 43.8% | -4% | -4% | 68% |
| Cc1c2cnccc2c(C)c2c1c1ccccc1n2CCOC(=O)c1ccccc1 | 9% | 94% (active) | 96.4% (active) | -4% | 78% (active) | 87.8% (active) | 1% | 81% (active) | 89.7% (active) | 39% | 82% (active) | 75.2% (active) | 8% | 87% (active) | 90.3% (active) | 10% | 87% (active) | 91.5% (active) |
| Cc1cc(NC(=S)SCc2ccc(Cl)cc2)c([N+](=O)[O-])cc1C | 65% | 95% (active) | 96% (active) | 45% | 97% (active) | 98.2% (active) | 90% (active) | 96% (active) | 97.3% (active) | 42% | 92% (active) | 94.3% (active) | 53% | 97% (active) | 96.2% (active) | 98% (active) | 96% (active) | 97.2% (active) |
| O=C1C2CCCC3CCCC(C(=O)N1O)C32 (configuration not stated) | 89% (active) | 96% (active) | 91.9% (active) | 90% (active) | 98% (active) | 93% (active) | 70% (active) | 94% (active) | 93.5% (active) | 52% | 69% | 74.7% (active) | 93% (active) | 97% (active) | 92% (active) | 87% (active) | 97% (active) | 90.3% (active) |
| Cc1cc(=O)c2c(ccc3cc4ccccc4cc32)[nH]1 | -6% | 41% | 66.8% | 0% | 58% | 38.1% | -16% | 54% | 45.8% | -5% | 17% | 43.8% | -7% | 22% | 39.6% | 14% | 49% | 59.1% |
| CCCCCCCCCCCC(O)CN1CCOCC1 (configuration not stated) | 49% | 1% | 98.4% (active) | 46% | 9% | 97.5% (active) | 49% | -2% | 43.8% | 46% | 8% | 91.5% (active) | 57% | 31% | 98.8% (active) | 43% | 4% | 94% (active) |
| CCCCCCC(C)OC(=O)c1ccccc1C(=O)O (configuration not stated) | 7% | 17% | 11.5% | -11% | 10% | 0.2% | -6% | 16% | 17.9% | 6% | 31% | 63.5% | -3% | 9% | 13.3% | -13% | 12% | 14.8% |
| CCOc1ccccc1/C=N/Nc1nnc(N/N=C/c2ccccc2OCC)c2ccccc12 | 0% | 42% | 44% | 9% | 64% | 48.8% | -24% | 38% | 41.5% | -10% | 58% | 45.2% | -4% | 54% | 44.2% | 7% | 80% (active) | 43.9% |
| Oc1ccc(Cc2cc(Cl)cc(Cl)c2O)cc1Cl | 84% (active) | 100% (active) | 99.5% (active) | 84% (active) | 99% (active) | 99.7% (active) | 68% | 99% (active) | 99.4% (active) | 91% (active) | 99% (active) | 99.3% (active) | 70% (active) | 100% (active) | 99.3% (active) | 94% (active) | 100% (active) | 99.2% (active) |
| Cc1nc(Nc2ccc(Cl)cc2)sc1C(=O)NNC(=O)C(=O)NN | 3% | 3% | 80.5% (active) | -19% | -8% | 59.5% | -13% | 9% | 61.8% | -31% | -10% | 64.5% | -26% | -5% | 41.1% | -45% | -32% | 69.5% |
| CCCCC(CC)C(O)C(=O)O (configuration not stated) | 2% | 30% | 46.8% | -1% | 27% | 45.7% | 4% | 4% | 40.4% | 6% | 32% | 26.6% | 1% | 26% | 33.9% | -2% | 31% | 54.4% |
| COc1ccc(C2CN(C(=O)c3ccccc3)N=C(c3ccccc3)O2)cc1 (configuration not stated) | -1% | -16% | 93.7% (active) | -8% | 1% | 93.2% (active) | 1% | -46% | 93.7% (active) | -5% | -8% | 90.2% (active) | -4% | -67% | 90% (active) | -6% | -6% | 95% (active) |
